# From PubChem BioAssay (NCI)
# Compounds without any hit were thinned out: in the full panel of roughly 79,000, 15% have a hit. Unmarked numbers belong to inactive results. The source made the active and inactive calls. Rule as the data show it: active = growth inhibition above about 70%; inactive = the rest.
# Key:
# [1] = NCI Yeast Anticancer Drug Screen. Data for the rad50 strain (AID 155);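 also: 0% = growth of vehicle-only cultures of the same strain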; conditions: S. cerevisiae rad50 strain growth inhibition, active compounds read high
# Outline: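 Readout: growth inhibition relative to vehicle-treated cultures. Compound exposure was carried out in a genetically defined yeast strain deficient in DNA damage repair.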
# [2] = NCI Yeast Anticancer Drug Screen. Data for the mec2-1 strain (AID 157); conditions: S. cerevisiae mec2-1 strain, active compounds read high
# Outline: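 Strain: mec2-1 (DNA repair/cell cycle alteration). Compound exposure, then growth measured; inhibition expressed relative to vehicle.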
# [3] = NCI Yeast Anticancer Drug Screen. Data for the sgs1 mgt1 strain (AID 161);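 also: 0% = growth of cultures given vehicle only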; conditions: S. cerevisiae sgs1 mgt1 strain, active compounds read high
# Outline: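 Mutant yeast exposed to compound; growth scored against vehicle-only wells.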
# [4] = NCI Yeast Anticancer Drug Screen. Data for the cln2 rad14 strain (AID 165);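 also: 0% = growth equal to vehicle treated cultures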; conditions: S. cerevisiae cln2 rad14 strain, active compounds read high
# Outline: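 Compounds are applied to the cln2 rad14 yeast strain, and growth is then compared with that of vehicle-treated cultures to give inhibition.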
# [5] = NCI Yeast Anticancer Drug Screen. Data for the bub3 strain (AID 167); conditions: S. cerevisiae bub3 mutant strain, active compounds read high
# Outline: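 Readout: yeast growth inhibition, expressed relative to vehicle-only wells. The test organism is a mutant strain from a panel with lesions in DNA repair or checkpoint genes.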
# [6] = NCI Yeast Anticancer Drug Screen. Data for the mlh1 rad18 strain (AID 175); conditions: S. cerevisiae mlh1 rad18 strain growth inhibition, active compounds read high
# Outline: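 Read-out is yeast growth inhibition, calculated against vehicle-only controls. The compound was applied to a strain engineered with DNA damage repair alterations.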
# [7] = at 5.0 µM (retest, dose inferred, filed as 0.5)
# [8] = at 50.0 µM (retest, dose inferred, filed as 5.0)
SMILES,"growth inhibition [1, 7]","growth inhibition [1, 8]",growth inhibition ([1]; at 50.0 µM),"growth inhibition [2, 7]","growth inhibition [2, 8]",growth inhibition ([2]; at 50.0 µM),"growth inhibition [3, 7] [%]","growth inhibition [3, 8]",growth inhibition ([3]; at 50.0 µM),"growth inhibition [4, 7]","growth inhibition [4, 8]",growth inhibition ([4]; at 50.0 µM),"growth inhibition [5, 7]","growth inhibition [5, 8]",growth inhibition ([5]; at 50.0 µM),"growth inhibition [6, 7]","growth inhibition [6, 8]",growth inhibition ([6]; at 50.0 µM)
Cc1[nH]c2ccccc2c1C1=CC2(C)Nc3ccccc3C2C(C)(C)C1 (stereo not given),-4%,26%,90.2% (active),2%,-1%,93.8% (active),-4,23%,92.3% (active),2%,-4%,93.5% (active),10%,79% (active),94.8% (active),-1%,28%,94.7% (active)
O=C(NC(=Nc1ccccc1)SCCSC(=Nc1ccccc1)NC(=O)c1ccccc1)c1ccccc1,0%,0%,85.6% (active),18%,18%,79.9% (active),10,10%,86.2% (active),5%,5%,84.5% (active),-3%,-3%,88% (active),1%,1%,78% (active)
COc1ccc(/C=N/NC(=O)c2ccco2)cc1OC,-5%,0%,63.5%,-5%,-15%,73.2% (active),-3,5%,23.8%,-21%,-20%,19.1%,-7%,-13%,56.2%,-6%,-14%,35.8%
CC(C)(C)N=C=NC(c1ccccc1)(c1ccccc1)c1ccccc1,-3%,-21%,-1.9%,-9%,-7%,-6.1%,-6,-24%,2.45%,-1%,-18%,42.5%,-6%,-22%,4.5%,11%,1%,-3.25%
O=C(Nc1cc(Cl)ccc1Cl)Nc1ccc(Cl)cc1C(=O)c1ccccc1,98% (active),99% (active),84.9% (active),97% (active),98% (active),91.6% (active),27,95% (active),88.9% (active),73% (active),92% (active),88% (active),71% (active),87% (active),79.3% (active),100% (active),99% (active),88.2% (active)
